A selection: hits, their analogues and other compounds. The true share with any hit is near 19%.
HT1080 IDH1KD tx: toxicity to HT-1080 IDH1 knockdown cells (counter line) | HT-1080 IDH1 knockdown viability, ATP luminescence, 48 h | Potency, µM (titrated, usually from 46.1 µM), without a hit: at the highest dose activity, negative = toxicity, actives largely listed as cytotoxic | 360,000 tested, 2% active | AID 686971;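 also: potency is read from the fitted curve at half-maximal effect; 0% = DMSO wells and -100% = cell-free medium wells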
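Knockdown cells (IDH1KD HT-1080) received compounds 2 h after plating at 750 cells/well and were kept 48 h at 37 °C in 5% FBS RPMI. A CellTiter-Glo luminescence read gave % activity for curve fitting.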
DT40 TDP1 no CPT: qHTS for Inhibitors of human tyrosyl-DNA phosphodiesterase 1 (TDP1): qHTS in cells in absence of CPT; DT40 Tdp1-/- hTDP1 cells, no CPT, ATP luminescence, 48 h; 420,000 tested, 15% active; Potency, µM (series often up to 46.2 µM), inactives show at the highest dose activity change, negative = growth inhibition, hits mostly inhibitors; also: potency is read from the fitted curve at half-maximal effect; nearly all actives have a fitted effect of over 55% in size
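Growth of hTDP1-complemented DT40 Tdp1-knockout cells is measured by ATP luminescence after at least 48 hr compound exposure at 37 °C, with DMSO substituting for the 20 nM CPT used in the parallel screen.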
IL-1B inflam inh: blocks inflammasome-driven IL-1 beta release. THP-1 LPS/ATP IL-1B secretion, AlphaLISA, 16 h; stronger effect = lower value. 360,000 tested, 4.7% active. activity change, % at 57.5 µM; in the data active = activity change below about -50%; inconclusive = mostly about -30% to -49%
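THP-1 cells pretreated 1 hr with compounds (up to 57.5 uM final), then stimulated with LPS (250 ng/mL final) plus ATP (1.25 mM final); secreted IL-1B measured by AlphaLISA after 16 hr, decreased signal indicating inhibition.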
HT1080-NT tox: kills 2HG-producing HT-1080-NT fibrosarcoma cells; HT-1080-NT fibrosarcoma viability, CellTiter-Glo ATP luminescence, 48 h; 360,000 tested, 1.6% active; Potency, µM (doses to about 46.1 µM), for inactives: at the highest dose activity, negative = less viability, actives largely listed as cytotoxic;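 also: NT is the 2HG producing partner of a matched IDH1 knockdown line; potency is read from the fitted curve at half-maximal effect; 0% = DMSO-treated cells and -100% = media-only wells without cells; nearly all actives have a fitted effect of over 55% in size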
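A 48-hour cytotoxicity screen used HT-1080-NT cells plated 2 hours before compound delivery. ATP-based CellTiter-Glo luminescence measured viability, normalized to DMSO and no-cell controls.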
DT40 TDP1 CPT: DT40-hTDP1 cell growth loss with CPT | chicken DT40 Tdp1-/-;hTDP1 cells + 20 nM CPT, ATP luminescence, 48 h | Potency, µM (doses to about 46.2 µM), inactives show at the highest dose activity change, negative = growth inhibition, usual class: inhibitors | 420,000 tested, 12% active | AID 686979; also: potency is read from the fitted curve at half-maximal effect; nearly all actives have a fitted effect of over 55% in size
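Cell growth measured by CellTiter-Glo luminescence after a minimum 48 h, 37 C compound exposure with 20 nM CPT in Tdp1-knockout DT40 cells stably expressing hTDP1, seeded 400/well; qHTS titration format.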
ELG1 repair inh: ELG1-dependent DNA repair inhibition; 330,000 tested, 2.3% active; HEK293T ELG1-luciferase reporter, luminescence, 16 h; DNA damage induced by 5-fluorouridine; Potency, µM (highest dose often 46.1 µM), for inactives: at the top dose activity change, negative = inhibition, hits mostly inhibitors; also: potency is read from the fitted curve at half-maximal effect; nearly all actives have a fitted effect of over 55% in size
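Overnight (16 hr) co-exposure of 2,000 cells/well to 5-fluorouridine and compound at 37 °C preceded detection. Luciferase was quantified via ONE-Glo luminescence; loss of signal denotes inhibition.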
* marks the source's active call; other numbers are inactive results; u = inconclusive; x = no result given. Unless noted, calls follow the shape of the dose curve; as a rule, active = well fitted curve in the direction sought with a large enough effect; inconclusive = small, poorly fitted or top-dose-only effect, or another doubt; inactive = no such curve, though single readings can be large; an effect the other way counts as inactive or inconclusive. Unless noted, % is scaled to controls: 0 for no effect and ±100 for the full control effect.

SMILES	HT1080 IDH1KD tx	DT40 TDP1 no CPT	IL-1B inflam inh	HT1080-NT tox	DT40 TDP1 CPT	ELG1 repair inh
COCCNC(=S)N/N=C/c1c2ccccc2cc2ccccc12	-16%	4.1µM*	22	-17%	3.7µM*	u
O=C(Nc1ccc(Cn2ccnc2)cc1)c1cccc(C(F)(F)F)c1	-11%	-17%	-54*	1%	-24%	5%
O=C(CNC(=S)NC(=O)c1ccc(Br)o1)c1ccccc1	-1%	u	0	-1%	16µM*	u
COc1ccc(-c2cc(=O)oc3cc(OC(=O)C4CCCCC4)c(Cl)cc23)cc1	-11%	u	5	-7%	23µM*	3.3µM*
Cc1[nH]n(-c2ccccc2)c(=O)c1/C=N/NC(=O)c1cccc([N+](=O)[O-])c1	u	0.65µM*	135	u	0.26µM*	0%
CN(CC(=O)Nc1ccc(N2CCOCC2)cc1)C(=O)CSc1ccc(F)cc1	-2%	-24%	0	-6%	-24%	0%
Oc1cccc(NC(=S)Nc2ccc(SC(F)F)cc2)c1	-29%	u	-58*	-21%	4%	16%
CN(C)c1ccc(/C=C2\C(=O)/C(=C/c3ccc(N(C)C)cc3)c3ccccc32)cc1	x	7.1µM*	x	x	u	x
COc1ccc(NC(=O)CSc2nnc(C)n2Cc2ccccc2)cc1	10%	-5%	12	1%	-2%	6%
O=C1N[C@@H](Cc2c[nH]c3ccccc23)COC(=O)[C@H](Cc2ccc(F)cc2)C/C=C\C[C@H]1CC(=O)N(CCO)Cc1ccccc1	u	16µM*	-21	u	13µM*	u
COC(=O)C1=C(C)N(Cc2ccccc2)C(=NCc2cccc(Cl)c2)N[C@H]1c1cccc(F)c1	u	3.7µM*	u	u	2.6µM*	u
Cc1cc(-n2c(C)cc(C(=O)COc3ccc4ccc(=O)oc4c3)c2C)no1	-1%	u	-8	-5%	u	u
Cc1cn(CC(=O)NCc2ccc(N(C)C)cc2)c(=O)[nH]c1=O	-1%	-19%	-18	2%	u	x
CCN1CCN(C(=O)C2CCN(Cc3nc(-c4cccc(Cl)c4)oc3C)CC2)CC1	-18%	16µM*	u	-20%	21µM*	5%
NC(=O)CSc1nnnn1-c1ccccc1Cl	16%	-18%	-4	9%	2%	-4%
COc1ccc(OCc2nnc(SCC(=O)Nc3ccccc3Cl)o2)cc1	17%	1%	9	21%	13%	19%
O=C(/C=C/[C@H]1O[C@@H](n2ccc(=O)[nH]c2=O)[C@H](O)[C@@H]1O)N1CCN(CCc2ccccc2)CC1	21%	13%	53	16%	0%	x
COCCNC(=O)C1(C)CCN(C(=O)c2cc(C)nn2C(C)(C)C)C1 (stereo unspecified)	11%	1%	8	25%	18%	x
Cc1nn(Cc2ccc(Cl)cc2)c(C)c1NC(=O)C1CC=CCC1C(=O)O (stereo unspecified)	6%	16µM*	9	8%	u	7%
Cc1ccc(NC2=C(Cl)C(=O)OC2OC(=O)c2ccco2)cc1 (stereo unspecified)	10µM*	16µM*	-13	u	u	-1%
O=C(c1ccc(-c2cccc([N+](=O)[O-])c2)o1)N1CCN(c2ccc([N+](=O)[O-])cc2)CC1	1%	4.1µM*	31	3%	6.5µM*	12%
CCc1ccc(OCc2cc(=O)n3cc(C)sc3n2)cc1	x	-2%	x	x	-2%	x
COCCNc1oc(/C=C/c2ccccc2)nc1C#N	0%	0%	-21	3%	4%	u
COC(=O)c1ccc(OCC2c3cc(OC)c(OC)cc3CCN2C(=O)Cc2ccccc2)cc1 (stereo unspecified)	x	16µM*	x	x	u	x
NC(Cc1ccc(C(F)(F)F)cc1)c1csc(Nc2cc(NCc3ccco3)ncn2)n1 (stereo unspecified)	16µM*	16µM*	u	23µM*	21µM*	x
SMILES	HT1080 IDH1KD tx	DT40 TDP1 no CPT	IL-1B inflam inh	HT1080-NT tox	DT40 TDP1 CPT	ELG1 repair inh
COc1ccc(-c2cc(=O)oc3cc(OCC(=O)Nc4ccccn4)ccc23)cc1	5%	u	-4	-1%	16µM*	u
COCCNC(=O)NC12CC3(C)CC(C)(CC(C)(C3)C1)C2	-11%	u	27	5%	u	-10%
Cc1cccc(C(=O)Nc2cccc(NC(=O)c3ccccc3)c2)c1	-22%	u	-21	-20%	-6%	-30%
C[C@@H]1CN([C@H](C)CO)C(=O)c2cc(NC(=O)Nc3ccc(F)cc3)ccc2O[C@H]1CN(C)C(=O)Nc1ccc(C(F)(F)F)cc1	u	21µM*	-72*	-19%	16µM*	u
Cc1ccc(NC(=O)C(C)Oc2ccccc2)cc1S(=O)(=O)N1CCCCCC1 (stereo unspecified)	-18%	23µM*	-11	-15%	u	u
COC(=O)c1cc(S(=O)(=O)Nc2cccc(OC)c2)cn1C	-6%	23µM*	1	17%	u	u
COc1ccc(-c2noc(-c3ccoc3C)n2)cc1OC	2%	9%	0	2%	-3%	4%
O=C(CSc1nc(O)cc(=O)n1-c1ccccc1)NCc1ccccc1	1%	0%	18	-1%	-10%	11%
O=S(=O)(c1ccc(N=C2NN=C(c3cc(F)ccc3F)CS2)cc1)N1CCOCC1	16µM*	6.5µM*	-76*	u	8.2µM*	u
O/N=C/c1cn(-c2ccccc2)nc1-c1cccnc1	-1%	4%	u	0%	5%	15%
S=c1[nH]nc(C2CCCCC2)n1/N=C/c1ccccn1	7%	1%	32	5%	-3%	12%
CN(C)S(=O)(=O)c1cc(NC(=O)CSc2ncc(C(F)(F)F)cc2Cl)ccc1Cl	u	16µM*	-82*	u	15µM*	u
Cc1nn(CC(=O)NCc2ccccc2F)c(C)c1[N+](=O)[O-]	-2%	u	2	2%	26%	9%
Cc1ccc(NC(=O)C(NC2CCCC2)c2ccccc2)cc1Cl (stereo unspecified)	-21%	16µM*	u	-16%	u	-8%
O=C(NCCc1cccs1)C1CC(c2cccc(F)c2)=NO1 (stereo unspecified)	0%	-10%	17	-1%	2%	u
Cc1c(C(=O)Nc2ccc(Cl)cc2)c2ccccn2c1CCc1ccncc1	-3%	u	-59*	-15%	u	u
N#C/C(=N\Nc1ccccc1[N+](=O)[O-])C(=N)N1CCCCC1	2%	5.8µM*	1	-13%	5.8µM*	u
Cc1ccc(NC(=O)c2cn(CCC#N)nc2-c2cccs2)c([N+](=O)[O-])c1	-11%	12µM*	0	-3%	u	u
COc1cccc(CNC(=O)C2CSC3(C)CCC(=O)N23)c1 (stereo unspecified)	11%	-7%	11	3%	4%	u

High-throughput results from PubChem BioAssay.
